Only some compounds are listed: those with a hit (about 2.4% of all), similar ones and a draw of the others.
Pol eta inh-1: DNA polymerase eta (human) inhibition. 1.2% of 390,000 active. recombinant Pol eta, fluorescent DNA replication assay. Potency, µM (titrated, usually from 114 µM), without a hit: top-dose activity change, negative = inhibition, hits mostly inhibitors. AID 588591. Q9Y253; also: potency is read from the fitted curve at half-maximal effect; % is scaled to controls: 0 for no effect and ±100 for the full control effect
Target sequence (Q9Y253 whole entry, looked up): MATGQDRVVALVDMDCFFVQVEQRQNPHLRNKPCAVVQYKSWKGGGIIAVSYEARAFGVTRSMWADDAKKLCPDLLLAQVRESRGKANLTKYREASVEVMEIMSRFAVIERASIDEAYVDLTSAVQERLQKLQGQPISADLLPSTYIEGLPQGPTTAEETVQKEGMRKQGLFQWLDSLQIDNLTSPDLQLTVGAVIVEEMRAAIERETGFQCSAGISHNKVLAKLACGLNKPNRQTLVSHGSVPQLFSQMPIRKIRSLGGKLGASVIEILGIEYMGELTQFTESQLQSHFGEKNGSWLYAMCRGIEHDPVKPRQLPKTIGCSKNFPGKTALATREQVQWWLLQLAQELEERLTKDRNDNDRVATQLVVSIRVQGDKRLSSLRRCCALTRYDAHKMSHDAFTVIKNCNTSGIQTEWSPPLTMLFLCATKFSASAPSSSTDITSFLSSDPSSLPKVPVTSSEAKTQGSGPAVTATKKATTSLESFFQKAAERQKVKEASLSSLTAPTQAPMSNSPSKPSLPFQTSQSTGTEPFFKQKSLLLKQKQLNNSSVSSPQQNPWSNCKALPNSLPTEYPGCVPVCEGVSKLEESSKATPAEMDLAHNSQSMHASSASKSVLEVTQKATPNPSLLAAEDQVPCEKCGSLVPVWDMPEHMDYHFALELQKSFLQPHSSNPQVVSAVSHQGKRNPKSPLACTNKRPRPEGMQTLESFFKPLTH
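Pol eta at 10 nM preincubated with compounds 15 min at room temperature; reaction started with fluorescent substrate (50 nM final) and read kinetically at 0 and 10 min.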
POLI inh: inhibitors of human DNA polymerase iota; Q9UNA4; 1% of 390,000 active; Potency, µM (highest dose often 115 µM), for the others: at the highest dose activity, negative = inhibition, most hits filed as inhibitors; Pol iota fluorescent replication assay, 10 min; also: potency is read from the fitted curve at half-maximal effect
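Fluorescent replication assay read twice, at 0 min and 10 min after adding 50 nM (final) substrate. Enzyme (10 nM) and compounds were first incubated 15 min at room temperature; enzyme-free buffer wells were negative controls.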
Pol kappa inh-1: DNA polymerase kappa (human) inhibition. 0.53% of 400,000 active. AID 588579. Q9UBT6. purified Pol kappa, fluorescent DNA synthesis assay, 10 min. Potency, µM (highest dose often 107 µM), without a hit: at the highest dose activity, negative = inhibition, usual class: inhibitors; also: potency is read from the fitted curve at half-maximal effect; % is scaled to controls: 0 for no effect and ±100 for the full control effect
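Inhibition of 10 nM Pol kappa is measured by a fluorescent read-out at 0 and 10 min following addition of 50 nM substrate (final), with a 15-min room-temperature compound preincubation.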
GLS inh: blocks human kidney-isoform glutaminase activity; 0.21% of 410,000 active; AID 624170; Potency, µM (titrated, usually from 45.5 µM), without a hit: at the top dose activity change, negative = inhibition, actives largely listed as inhibitors; GLS enzymatic activity, qHTS titration; O94925; also: potency is read from the fitted curve at half-maximal effect; % is scaled to controls: 0 for no effect and ±100 for the full control effect
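Assay buffer: 45 mM KH2PO4 pH 8.2, 0.02% Tween-20. hKGA acts on L-glutamine (1 mM solution added); product glutamate is reported by an oxidase/peroxidase Amplex Red coupling, with fluorescence taken at baseline and 30 min.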
Pol beta inh: blocks human DNA polymerase beta activity. Pol beta primer extension/strand displacement, fluorescence kinetic. Potency, µM (series often up to 114 µM), for inactives: at the top dose activity change, negative = inhibition, actives largely listed as inhibitors. 1.3% of 340,000 active. AID 485314; also: potency is read from the fitted curve at half-maximal effect; % is scaled to controls: 0 for no effect and ±100 for the full control effect
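Homogeneous kinetic assay of primer extension and strand displacement by 10 nM Pol beta, preincubated 15 min at room temperature with compound before 50 nM substrate (final) was added. Read at 0 and 10 min; four-parameter Hill fit.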
GCN5L2 inh: inhibitors of human GCN5L2 histone acetyltransferase. 0.21% of 390,000 active. Q92830. Potency, µM (titrated, usually from 58.9 µM), for inactives: at the top dose activity change, negative = inhibition, actives largely listed as inhibitors. GCN5L2 HAT assay, ThioGlo1 CoA-SH fluorescence; also: potency is read from the fitted curve at half-maximal effect; % is scaled to controls: 0 for no effect and ±100 for the full control effect
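Preincubate 20nM GCN5L2 with compound 15 min, RT → add 50uM ThioGlo1 + 75uM H3(1-25) + 70uM acetyl-CoA → read fluorescence 0 and 20 min. Primary qHTS; fluorescent artifacts likely.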
TbPGK inh: TbPGK inhibition, hit validation | shares compounds with Pol kappa inh-1 | TbPGK coupled GAPDH assay, Kinase-Glo luminescence | Potency, µM (titrated, usually from 57.5 µM), without a hit: at the top dose activity change, negative = inhibition, actives largely listed as inhibitors | 79% of 500 active | AID 686980; also: potency is read from the fitted curve at half-maximal effect; % is scaled to controls: 0 for no effect and ±100 for the full control effect; nearly all actives have a fitted effect of over 65% in size
POLI cherry-pick: Inhibitors of human DNA polymerase iota, confirmation; shares compounds with Pol kappa inh-1; Pol iota primer extension, TAMRA/BHQ fluorescence; Potency, µM, most hits filed as inhibitors; 77% of 1,500 active; AID 720496; also: potency is read from the fitted curve at half-maximal effect
GALK inh confirm: galactokinase (human) inhibition, confirmation. shares compounds with Pol eta inh-1. purified GALK, Kinase-Glo ATP depletion luminescence. Potency, µM (doses to about 115 µM), without a hit: top-dose activity, negative = inhibition, hits mostly inhibitors. 70% of 150 active. AID 2015
Redox cycling: counter-screen for GALK inhibitors: redox cycling H2O2 generation | shares compounds with Pol eta inh-1 | Phenol red-HRP H2O2 redox cycling, absorbance 600 nm | Potency, µM (doses to about 115 µM), without a hit: at the highest dose activity change, negative = H2O2 signal, hits mostly inhibitors | 40% of 150 active | AID 2035
HEK293 viability: HEK-293 cytotoxicity, GALK inhibitor secondary | shares compounds with Pol eta inh-1 | HEK-293 viability, ATP luminescence (CellTiter-Glo), 24/48 h | Potency, µM (doses to about 46.1 µM), for inactives: top-dose activity change, negative = cytotoxicity, most hits filed as inhibitors | 10% of 170 active | AID 2547; also: potency is read from the fitted curve at half-maximal effect; % is scaled to controls: 0 for no effect and ±100 for the full control effect
Pol kappa inh-2: Pol kappa (human) inhibition, cherry-pick confirmation | shares compounds with Pol eta inh-1 | purified Pol-kappa, fluorescent strand-displacement substrate | Potency, µM, most hits filed as inhibitors | 76% of 920 active | AID 720501; also: potency is read from the fitted curve at half-maximal effect
Pol eta inh-2: confirmation of human DNA polymerase eta inhibitors; shares compounds with Pol eta inh-1; Pol eta primer extension, TAMRA/BHQ fluorescence, 10 min; Potency, µM, hits mostly inhibitors; 64% of 2,600 active; AID 720502; also: potency is read from the fitted curve at half-maximal effect
Starred values were filed as active, the others as inactive; ? = inconclusive; . = no result shown; [ ] = dose if it differs, or a comment. Calls follow the shape of the dose curve; as a rule, active = well fitted curve in the direction sought with a large enough effect; inconclusive = small, poorly fitted or top-dose-only effect, or another doubt; inactive = no such curve, though single readings can be large; an effect the other way counts as inactive or inconclusive.

SMILES	Pol eta inh-1	POLI inh	Pol kappa inh-1	GLS inh	Pol beta inh	GCN5L2 inh	POLI cherry-pick	Pol eta inh-2	others
Nc1cc(S(=O)(=O)O)cc([N+](=O)[O-])c1O	4.5µM*	7.9µM*	28µM*	?	-14%	-6%	8.4*	5.4*	TbPGK inh=2.9µM*
Cc1ccc(NC(=O)CN2C(=O)N/C(=C\c3cccn3-c3ccc(C(=O)NS(C)(=O)=O)cc3)C2=O)cc1	.	.	.	.	.	.	.	?
O=C(CSc1nc2ccsc2c(=O)n1CC1CCC(C(=O)O)CC1)c1ccc(Cl)cc1 (stereo not given)	40µM*	20µM*	?	-14%	22µM*	-5%	42*	.	Pol kappa inh-2=60*
Cc1ccc(OCCOCCn2c(-c3ccc(Cl)cc3)nc3ccccc3c2=O)cc1	3%	3%	7%	-3%	17%	0%	.	.
CCOC(=O)c1ccc(NC(=O)c2ccccc2[N+](=O)[O-])cc1	-19%	14%	0%	11%	8%	-9%	.	.
O=C1C[C@H]2C=CCc3cccc(c32)CN1Cc1cccc(F)c1	.	29%	0%	.	.	.	.	.
CC(=O)OCC1=C(C(=O)O)N2C(=O)C(NC(=O)C(C)Cn3nc(C)c(Cl)c3C)C2SC1 (stereo not given)	22µM*	?	?	11%	?	3%	.	48*	TbPGK inh=16µM*
COc1ccc2nc(C)cc(N/N=C/c3ccccc3)c2c1	?	-22%	?	15%	.	-19%	.	.
O=C1C(=O)c2ccc(-c3ccccc3)cc2-c2ccccc21	5.6µM*	2%	-5%	-7%	13%	-6%	?	30*	GALK inh confirm=6µM*;Redox cycling=3µM*;HEK293 viability=7.9µM*
O=C(NNc1ccccc1F)c1sccc1Cl	.	12%	6%	.	.	.	.	.
O=C(Nc1ccc(-c2nc3ncccc3o2)cc1)c1ccc([N+](=O)[O-])o1	11µM*	?	-9%	-32%	50µM*	-8%	75*	76*
Cc1nc(NS(=O)(=O)c2ccc(Cl)s2)c2c3c(sc2n1)CCCC3	-5%	0%	-21%	1%	-23%	-5%	.	.	GALK inh confirm=?;Redox cycling=3%;HEK293 viability=3%
CC(=O)N1CCC(C(=O)Nc2nnc(C(C)C)s2)CC1	.	12%	-18%	.	.	.	.	.
CCOC(=O)c1cccc(NC(=O)CC2C(=O)N(c3ccc(C)cc3)C(=O)N2Cc2cccc(OC)c2)c1 (stereo not given)	-10%	14%	-22%	-11%	1%	-10%	.	.
O=C1CCCC2=C1C(c1ccco1)Nc1ccc3ccccc3c12 (stereo not given)	2µM*	6.3µM*	28µM*	11µM*	6.3µM*	?	7.5*	19*	TbPGK inh=15µM*
CC(C)CN(CC(C)C)S(=O)(=O)c1ccc(C(=O)Nc2sc3c(c2C(N)=O)CCN(C(C)C)C3)cc1	-1%	?	-6%[60.1 µM]	7%	26%	-8%	.	.
CC(=O)Nc1ccc2c(c1)CCc1ccccc1-2	-19%	-12%	-22%	-1%	-16%	-3%	.	.
CN(C)c1ccc(/C=C/c2ccnc3ccc(F)cc23)cc1	.	-3%	0%	.	.	.	.	.
COc1ccc(S(=O)(=O)NCc2ccc(C(=O)NCc3ccccc3)cc2)cc1	-16%	0%	-10%	11%	7%	-7%	.	.
O=C(c1cccc(-n2cccc2)c1)N1CCN(S(=O)(=O)c2ccccc2)CC1	8.9µM*	8.9µM*	18µM*	?	.	?	4.2*	8.5*
O=C(O)c1ccc2c(c1)C(=O)/C(=C\c1ccco1)C2=O	3.5µM*	6.3µM*	8.9µM*	11µM*	2.2µM*	-19%	30*	8.5*	Pol kappa inh-2=2.7*
O=C(NCc1ccc2c(c1)OCO2)c1cc2ncc(Br)cn2n1	10µM*	22µM*	-43%	?	14µM*	-13%	?	?
Nc1ncc(N=Nc2cc(C(=O)O)ccc2Cl)s1	13µM*	7.9µM*	79µM*	-23%	?	-3%	60*	21*
COc1ccc(C(=O)c2sc3nc(-c4ccccc4)ccc3c2N)cc1OC	?	?	?	0%	13µM*	-17%	?	67*
Cc1nc2ccccc2c(=O)n1/N=C/c1ccc(O)c(O)c1O	2.8µM*	?	?	?	1.6µM*	-20%	1.7*	2.7*
COc1cc(OC)c(NC(=O)C2=C(C)C(=O)OC23CCCCC3)cc1Cl	.	-5%	-12%	-7%	6%	-2%	.	.
COc1ccc(-n2sc3ccccc3c2=O)cc1	-22%	.	.	?	.	.	.	.

Screens: PubChem, National Center for Advancing Translational Sciences (NCATS)
